PubChem BioAssay AID1259249 (Broad Institute, 2017)
Values joined by “and” are separate entries in the source; they are usually repeats but may differ in a detail not shown here. Identical values can stand only once. In all, about 86,000 compounds went through this assay and about 220 (0.26%) were called active. The sample as a whole holds a higher share of actives than the screen did. Unmarked numbers belong to inactive results.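 How the source made its calls: active means mean growth activity at or below -80% and every replicate also at or below -80%; inconclusive means mean at or below -80% but some replicate above -80%; inactive means mean growth activity above -80%.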

test: blockers of Clostridium difficile growth – HTS, primary screen (AID 1259249); settings: Clostridium difficile clinical isolate growth, OD600, 24 h; hits give low values; screened at 16 µg/mL (by protocol);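 further: 0% = DMSO wells and -100% = levofloxacin 16 µg/mL wells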

Row | Compound | growth activity, negative = inhibition
1 | C/C=C/c1ccc([C@@H]2[C@H](CO)N(CCC(F)(F)F)C23CN(C(=O)CC)C3)cc1 | 8.71%
2 | COc1ccccc1NC(=O)N1C[C@H]2[C@@H](c3ccccc31)[C@H](CO)N2Cc1ccc2c(c1)OCO2 | -2.67%
3 | CO[C@@H]1CN(C)C(=O)c2ccc(NC(=O)Nc3cc(Cl)cc(Cl)c3)cc2OC[C@H](C)NC[C@H]1C | -99.2% (active)
4 | CN(C)CC(=O)N[C@H]1CC[C@H](CCNC(=O)C2CCCCC2)O[C@H]1CO | -2.36%
5 | O=C(C1CCOCC1)N1CC2(C1)[C@H](c1ccccc1)[C@H](CO)N2Cc1ccc(Cl)cc1 | -1.43%
6 | COc1cc(C(=O)NC2CCN(C)CC2)ccc1Nc1ncc2c(n1)N(C1CCC(O)CC1)CCC(=O)N2C (centres undefined) | -0.491%
7 | CC(=O)Nc1ccc2c(c1)C(=O)N(C)[C@@H]1CC[C@H](CC(=O)NCc3ccccc3)O[C@H]1CO2 | 6.07%
8 | C[C@@H]1CN([C@H](C)CO)C(=O)c2cc(NC(=O)Nc3ccc(C(F)(F)F)cc3)ccc2O[C@@H](C)CCCCO[C@@H]1CN(C)Cc1ccc(C(F)(F)F)cc1 | 0.541%
9 | CNC(=O)C[C@H]1CC[C@H]2[C@H](COc3ccc(NC(=O)Nc4ccc(F)cc4)cc3C(=O)N2C)O1 | -3.32%
10 | COc1ccccc1CN1[C@H](CO)[C@@H](c2ccccc2)C12CN(C(=O)c1cnccn1)C2 | 5.54%
11 | Cc1ccccc1S(=O)(=O)NCC[C@@H]1CC[C@H](NC(=O)C2CCC2)[C@@H](CO)O1 | 2.36%
12 | CCCC(=O)N1CC2(CN(C(=O)NC(C)C)C2)c2c([nH]c3cc(OC)ccc23)[C@@H]1CO | -10.9%
13 | O=C(N[C@@H]1CC[C@@H](CC(=O)N2CCc3ccccc3C2)O[C@H]1CO)C1CC1 | -3.47%
14 | CO[C@H]1CN(C)C(=O)c2cc(NC(=O)C3CC3)ccc2OC[C@H](C)N(Cc2ccccc2)C[C@H]1C | -3.86%
15 | O=C(C1CCC1)N1C[C@H]2[C@@H](c3ccccc31)[C@H](CO)N2C(=O)Nc1cccc(F)c1 | -2.73%
16 | N#C[C@@H]1[C@H](c2ccc(C#CC3CCCCC3)cc2)[C@@H](CO)N1S(=O)(=O)c1ccccc1 | -14.1%
17 | C[C@H](O)C#Cc1ccc2c(c1)O[C@@H](CN(C)C(=O)C1CCCCC1)[C@H](C)CN([C@@H](C)CO)S2(=O)=O | -2.82%
18 | CCC(CO)Oc1cc(NC(=O)c2ccc(Cl)cc2)c2ncn(C(C)C)c2c1 (centres undefined) | -0.177%
19 | O=C(Cc1ccccc1)N1CC2(C1)[C@H](c1ccccc1)[C@@H](CO)N2C(=O)c1cccnc1 | 1.92%
20 | COc1ccccc1C#Cc1ccc2c(c1)O[C@H](CN(C)Cc1cccnc1)[C@@H](C)CN([C@H](C)CO)S2(=O)=O | 2.69%
21 | N#C[C@H]1[C@@H](c2ccccc2C2=CCCC2)[C@H](CO)N1C(=O)c1cccc(F)c1 | -5.69%
22 | CCCN1[C@H](C(=O)N[C@H](C)c2ccccc2)[C@@H](CO)[C@@H]2Cn3c(ccc(-c4cccc(F)c4)c3=O)[C@@H]21 | 14.4%

Row | Compound | growth activity, negative = inhibition
23 | C/C=C/c1ccc([C@@H]2[C@@H](CO)N(C(=O)c3ccccc3)C23CN(C(C)=O)C3)cc1 | -2.56%
24 | CN1C(=O)c2cc(NC(=O)c3cnccn3)ccc2OC[C@H]2O[C@@H](CC(=O)NCC3CCCCC3)CC[C@@H]21 | 0.457%
25 | COCCNC(=O)C[C@H]1CC[C@@H]2[C@@H](COc3ccc(NC(=O)C4CCOCC4)cc3C(=O)N2C)O1 | -4.68%
26 | O=S(=O)(N[C@H]1CC[C@@H](CCNS(=O)(=O)c2ccccc2Cl)O[C@@H]1CO)c1ccccc1 | -8.16%
27 | CC(C)NC(=O)N1[C@@H]2CN(C(=O)C3CCCCC3)c3ccccc3[C@@H]2[C@@H]1CO | -5.28%
28 | O=C(C[C@@H]1CC[C@@H](NC(=O)C2CCOCC2)[C@H](CO)O1)NCC1CC1 | 1.16%
29 | CN1c2ccc(-c3ccccc3)cc2[C@H]2[C@H](CCN2C(=O)c2ccc3c(c2)OCO3)[C@H]1CO | -20.7%
30 | CCCC#Cc1ccc([C@@H]2[C@@H](C#N)N(C(=O)C3CC3)[C@H]2CO)cc1 | -16.8%
31 | Cc1nc(N2[C@H](CO)[C@H](c3ccccc3)[C@H]2CNCC2CCC2)sc1C | 8.18%
32 | CN1CCN(C(=O)C[C@H]2CC[C@H]3[C@@H](COC[C@H](O)CN3CC3CCOCC3)O2)CC1 | -4.46% and 6.12%
33 | Cc1cccc(-c2ccc(C3[C@@H]4CN(C(=O)Nc5ccc(C(F)(F)F)cc5)C[C@H]3N4)cc2)c1 (some centres undefined) | -94.2% (active) and -85.7% (active)
34 | C[C@@H]1CCCCO[C@@H](CN(C)C(=O)Nc2ccc3c(c2)OCO3)[C@H](C)CN([C@H](C)CO)C(=O)c2cc(NC(=O)CCCN(C)C)ccc2O1 | 5.23%
35 | Cc1ccc(-c2ccc3c(c2)O[C@H](CN(C)C(=O)CC2CC2)[C@@H](C)CN([C@H](C)CO)S3(=O)=O)cc1 | 3.19%
36 | CCCNC(=O)C[C@H]1C[C@H]2c3cc(NC(=O)NC4CCCCC4)ccc3O[C@H]2[C@H](CO)O1 | -4.2%
37 | C/C=C/c1ccccc1[C@H]1[C@@H](C#N)N(C(C)=O)[C@@H]1CO | -2.31%
38 | CCCNC(=O)N1CC2(C1)[C@@H](c1ccccc1)[C@@H](CO)N2C(=O)CC1CC1 | -0.374%
39 | COC(=O)[C@@H]1[C@@H](CO)[C@@H]2Cn3c(ccc(-c4ccc(OC)cc4)c3=O)[C@@H]2N1S(C)(=O)=O | -4.77%
40 | COc1cccc(S(=O)(=O)N(C)C[C@@H]2Oc3ncc(-c4cccc(C(=O)N(C)C)c4)cc3C(=O)N([C@H](C)CO)C[C@H]2C)c1 | -3.2%
41 | CO[C@@H]1CN(C)C(=O)c2ccc(NC(=O)NC(C)C)cc2OC[C@@H](C)N(C)C[C@H]1C | -0.836%
42 | N#C[C@@H]1[C@H](c2ccc(-c3cccnc3)cc2)[C@H](CO)N1C(=O)C1CC1 | -3.1%
43 | CC(=O)N1[C@H](CNC(=O)CN(C)C)[C@H](c2ccc(C3=CCCC3)cc2)[C@@H]1CO | -3.19%
44 | C[C@@H]1CCCCO[C@@H](CN(C)C(=O)NC2CCCCC2)[C@H](C)CN([C@H](C)CO)C(=O)c2cc(NC(=O)Nc3cccc4ccccc34)ccc2O1 | 2.69%

Row | Compound | growth activity, negative = inhibition
45 | CN1CCCCN2[C@@H](CO)[C@@H](c3ccc(C4=CCCC4)cc3)[C@@H]2C1 | 0.437%
46 | COc1cccc(NC(=O)N2C[C@@H](O)COC[C@@H]3O[C@@H](CC(=O)NC4CCC4)CC[C@H]32)c1 | 5.76%
47 | O=C(C1CCCCC1)N1C[C@@H]2N[C@H](C1)C2c1ccc(-c2cccc(F)c2)cc1 (some centres undefined) | 56.1% and 10.9%
48 | COc1cccc(NC(=O)C[C@@H]2CC[C@H]3[C@@H](COc4ccc(NC(=O)C5CCC5)cc4C(=O)N3C)O2)c1 | -1.63%
49 | C/C=C/c1ccc([C@H]2[C@H](CO)N(C(=O)CN(C)C)C23CN(C(=O)C2CC2)C3)cc1 | -0.638%
50 | C[C@@H]1CN([C@@H](C)CO)C(=O)c2cc(NS(=O)(=O)c3cn(C)cn3)ccc2O[C@@H](C)CCCCO[C@H]1CN(C)S(=O)(=O)c1cccs1 | 1.84%
51 | O=C(O)CCCCCCC(=O)NOCc1ccccc1 | -0.197%
52 | COCC(=O)N1[C@H](CO)[C@H](c2ccccc2C2=CCCCC2)[C@@H]1C#N | -0.454%
53 | N[C@@H]1CC[C@H](CCn2cc(C3CC3)nn2)O[C@@H]1CO | 5.59%
54 | CC=Cc1ccc2n(c1=O)C[C@H]1[C@H](CO)[C@@H](C(=O)NC3CCCC3)[C@@H]2N1C(=O)c1cnccn1 (mixture of isomers) | 3.3%
55 | C/C=C/c1ccc([C@@H]2[C@H](CO)N(C(=O)c3cnccn3)C23CN(C(C)=O)C3)cc1 | 2.93%
56 | CO[C@@H]1CN(C)C(=O)c2ccc(NC(=O)C3CC3)cc2OC[C@H](C)N(C(C)=O)C[C@H]1C | 0.555%
57 | CO[C@@H]1CN(C)C(=O)c2cc(NC(=O)Nc3cccc(Cl)c3)ccc2OC[C@@H](C)N(C)C[C@@H]1C | -2.08%
58 | COc1ccc2c3c([nH]c2c1)[C@@H](CO)NCC31CN(S(=O)(=O)c2cccs2)C1 | -6.75%
59 | CN1C(=O)c2cc(NC(=O)C3CCCCC3)ccc2OC[C@H]2O[C@@H](CC(=O)NC3CCCC3)CC[C@@H]21 | -2.9%
60 | CN1C(=O)c2cc(NC(=O)C3CC3)ccc2OC[C@@H]2O[C@H](CC(=O)NCC3CCCCC3)CC[C@@H]21 | -3.31%
61 | CCS(=O)(=O)Nc1ccc2c(c1)C(=O)N(C)[C@@H]1CC[C@@H](CC(=O)NC)O[C@H]1CO2 | 3.49%
62 | O=C(c1ccncc1)N1C[C@H]2[C@@H](c3ccccc31)[C@H](CO)N2Cc1ccc(F)cc1 | -10.6%
63 | CC(C)C(=O)Nc1ccc2c(c1)C(=O)N(C)[C@@H]1CC[C@@H](CC(=O)NCCc3ccccc3)O[C@H]1CO2 | -2.19%
64 | Cc1ccc(-c2cnc3c(c2)C(=O)N([C@H](C)CO)C[C@H](C)[C@@H](CN(C)C(=O)c2cccc(F)c2)O3)cc1 | 0.45%
